In article PMC8384837, “Expanding the binding specificity for RNA recognition by a PUF domain”:

What follows are sequences tested against PUM1 PUF domain R5-RYS (Homo sapiens, UniProt Q14671 828-1176, C1007R;R1008Y;Q1011S) (assay: yeast three-hybrid, YBZ-1, SC-Leu-His + 0.5 mM 3-AT, 4 days). Conditions: tags: N-Gal4 AD-HA kept; label: inside an RPR1-promoter hybrid RNA with tandem MS2 sites; ssRNA.
In short: (§1)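 Matching RNA elements and Pumilio-1 PUF domain libraries, randomized at the three base-contacting residues of every repeat, were co-expressed from a centromeric plasmid in strain YBZ-1 (LexA–MS2 coat fusion, HIS3 reporter). The repeat regions were PCR-amplified and Illumina-sequenced from cells grown four days on SC-Leu (input) or SC-Leu-His + 0.5 mM 3-AT (selection). The interaction score is the log change in variant frequency from input to selection. It is computed in log2, with a pseudocount of 1 for absent variants.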

Chain of PUM1 PUF domain R5-RYS (Q14671 828-1176 C1007R/R1008Y/Q1011S): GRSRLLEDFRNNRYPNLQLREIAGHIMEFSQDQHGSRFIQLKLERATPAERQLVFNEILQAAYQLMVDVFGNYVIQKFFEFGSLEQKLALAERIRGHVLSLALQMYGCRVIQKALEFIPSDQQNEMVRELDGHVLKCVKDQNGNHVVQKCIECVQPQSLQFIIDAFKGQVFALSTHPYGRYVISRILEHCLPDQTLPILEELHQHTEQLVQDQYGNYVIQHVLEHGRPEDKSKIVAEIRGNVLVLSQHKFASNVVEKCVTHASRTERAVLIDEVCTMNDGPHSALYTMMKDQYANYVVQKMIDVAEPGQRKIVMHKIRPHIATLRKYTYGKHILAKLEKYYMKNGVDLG

Sequence	binding signal
GGCUAGAACUAGUGGAUCCCCCGGCGCCCGGCGGCUCGAGCCCGGGUAAGUGUCAAUAGUCUGCAUGCCGCCGGGCGCCAUGCCUGCAGGUCGACUCUAGAAAACAUG	5.4 log2 enrichment (interaction score)
GGCUAGAACUAGUGGAUCCCCCGGCGCCCGGCGGCUCGAGCCCGGGUAAGUGUAAAUAGUCUGCAUGCCGCCGGGCGCCAUGCCUGCAGGUCGACUCUAGAAAACAUG	3.42 log2 enrichment (interaction score)
GGCUAGAACUAGUGGAUCCCCCGGCGCCCGGCGGCUCGAGCCCGGGUAAGUGUUAAUAGUCUGCAUGCCGCCGGGCGCCAUGCCUGCAGGUCGACUCUAGAAAACAUG	3.23 log2 enrichment (interaction score)

Each sequence was assayed against PUM1 PUF domain R4-SPA (Homo sapiens, UniProt Q14671 828-1176, N971S;H972P;Q975A) in the same assay as above. Conditions: tags: N-Gal4 AD-HA kept; label: inside an RPR1-promoter hybrid RNA with tandem MS2 sites; ssRNA.
In short: as §1

Chain of PUM1 PUF domain R4-SPA (Q14671 828-1176 N971S/H972P/Q975A): as the sequence (Q14671 828-1176 C1007R/R1008Y/Q1011S) above, with N144S, H145P, Q148A, R180C, Y181R, S184Q counted along it

Sequence	binding signal
GGCUAGAACUAGUGGAUCCCCCGGCGCCCGGCGGCUCGAGCCCGGGUAAGUGUAAAUAGUCUGCAUGCCGCCGGGCGCCAUGCCUGCAGGUCGACUCUAGAAAACAUG	3.03 log2 enrichment (interaction score)
GGCUAGAACUAGUGGAUCCCCCGGCGCCCGGCGGCUCGAGCCCGGGUAAGUGUAUAUAGUCUGCAUGCCGCCGGGCGCCAUGCCUGCAGGUCGACUCUAGAAAACAUG	3.25 log2 enrichment (interaction score)
GGCUAGAACUAGUGGAUCCCCCGGCGCCCGGCGGCUCGAGCCCGGGUAAGUGUACAUAGUCUGCAUGCCGCCGGGCGCCAUGCCUGCAGGUCGACUCUAGAAAACAUG	1.59 log2 enrichment (interaction score)

The sequences below were run against PUM1 PUF domain R5-RFL (Homo sapiens, UniProt Q14671 828-1176, C1007R;R1008F;Q1011L) in the same assay as above. Conditions: tags: N-Gal4 AD-HA kept; label: inside an RPR1-promoter hybrid RNA with tandem MS2 sites; ssRNA.
In short: as §1

Chain of PUM1 PUF domain R5-RFL (Q14671 828-1176 C1007R/R1008F/Q1011L): as the sequence (Q14671 828-1176 C1007R/R1008Y/Q1011S) above, with Y181F, S184L counted along it

Sequence	binding signal
GGCUAGAACUAGUGGAUCCCCCGGCGCCCGGCGGCUCGAGCCCGGGUAAGUGUCAAUAGUCUGCAUGCCGCCGGGCGCCAUGCCUGCAGGUCGACUCUAGAAAACAUG	4.06 log2 enrichment (interaction score)
GGCUAGAACUAGUGGAUCCCCCGGCGCCCGGCGGCUCGAGCCCGGGUAAGUGUAAAUAGUCUGCAUGCCGCCGGGCGCCAUGCCUGCAGGUCGACUCUAGAAAACAUG	3.51 log2 enrichment (interaction score)
GGCUAGAACUAGUGGAUCCCCCGGCGCCCGGCGGCUCGAGCCCGGGUAAGUGUUAAUAGUCUGCAUGCCGCCGGGCGCCAUGCCUGCAGGUCGACUCUAGAAAACAUG	4.97 log2 enrichment (interaction score)
